Laboratory results published in PubChem BioAssay (NCI).
This is part of a sample that, as a whole, favours compounds with a hit. Of some 79,000 tested, about 15% had one in any assay. Cut-off read from the data, not from the text of the source: active = growth inhibition above about 70%; inactive = the rest.

Legend:
[1] = NCI Yeast Anticancer Drug Screen. Data for the rad50 strain (AID 155);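 note: 0% = growth of vehicle-only cultures of the same strain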; conditions: S. cerevisiae rad50 strain growth inhibition; at 50.0 µM; active compounds read high
In short: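 DNA repair mutant yeast, compound exposure, growth read-out; inhibition is taken relative to vehicle.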

[2] = NCI Yeast Anticancer Drug Screen. Data for the mec2-1 strain (AID 157); conditions: S. cerevisiae mec2-1 strain, at 50.0 µM, active compounds read high
In short: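 Strain: mec2-1 (DNA repair/cell cycle alteration). Compound exposure, then growth measured; inhibition expressed relative to vehicle.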

[3] = NCI Yeast Anticancer Drug Screen. Data for the sgs1 mgt1 strain (AID 161);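 note: 0% = growth of cultures given vehicle only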; conditions: S. cerevisiae sgs1 mgt1 strain, at 50.0 µM, active compounds read high
In short: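 Genetically altered yeast, compound exposure, growth inhibition relative to vehicle.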

[4] = NCI Yeast Anticancer Drug Screen. Data for the cln2 rad14 strain (AID 165);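 note: 0% = growth equal to vehicle treated cultures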; conditions: S. cerevisiae cln2 rad14 strain, at 50.0 µM, active compounds read high
In short: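 Compounds are applied to the cln2 rad14 yeast strain, and growth is then compared with that of vehicle-treated cultures to give inhibition.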

[5] = NCI Yeast Anticancer Drug Screen. Data for the bub3 strain (AID 167); conditions: S. cerevisiae bub3 mutant strain, at 50.0 µM, active compounds read high
In short: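 In this screen, a yeast mutant lacking normal mitotic checkpoint function is challenged with compound. Relative growth versus vehicle gives the inhibition value.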

[6] = NCI Yeast Anticancer Drug Screen. Data for the mlh1 rad18 strain (AID 175); conditions: S. cerevisiae mlh1 rad18 strain growth inhibition; at 50.0 µM; active compounds read high
In short: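 Read-out is yeast growth inhibition, calculated against vehicle-only controls. The compound was applied to a strain engineered with DNA damage repair alterations.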

Measured: growth inhibition

CC(C)CCCC(C)C1CCC2C3CCC4=C/C(=N/O)CCC4(C)C3CCC12C (stereo not drawn)
inactive: [1] 40.2% | [2] 12.2% | [3] 40.8% | [4] 34.5% | [5] 25.2% | [6] 32.6%

O=C(/C=C/c1cccs1)c1ccc([N+](=O)[O-])cc1
inactive: [1] -59% | [2] -58.7% | [3] -27.6% | [4] -6.3% | [5] -23.1% | [6] -21.6%

COc1ccc(CCC2c3cc(OC)c(OC)cc3CCN2C)cc1OC (stereo not drawn)
inactive: [1] -41.5% | [2] -15.7% | [3] -6.75% | [4] 5.35% | [5] -19.9% | [6] -4.85%
